We go through 14 molecules from PubChem BioAssay.

Assay [1] in a line: inhibitors of TNFa-induced NFkB p65 translocation, primary screen, imaging, HUVEC, MLSMR starter and 10KST1 sets (AID 438;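 active = inhibition above 20% together with a positive visual image hit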;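 note: compound added about 3h40 before a 20 min TNFalpha stimulation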;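 for inhibition: signal is the nuclear over cytoplasmic p65 intensity ratio per well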). The note with it: HUVEC TNFa-induced p65 nuclear translocation; cell count: measured here: nuclei count (cytotoxicity indicator), at 2.08 µM; inhibition: at 2 µM, stronger effect = higher value, 0% TNFa-plus-vehicle, 100% no-TNFa wells.
Assay [2] can be described thus: inhibitors of mutant huntingtin aggregation, primary screen, imaging, exon1htt(103Q)mCFP cells, high-content imaging (AID 483;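 active = visual image review flags a hit and inhibition of aggregation exceeds 20%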;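 note: compound exposure lasted 3 days before fixation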;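 for nuclei count: percent of the per-plate median nuclei count of sample wells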). To be noted: exon1htt(103Q)mCFP cell line, aggregate imaging, at 2 µM; inhibition of aggregation: stronger effect = higher value; nuclei count: measured here: cell count, toxicity.
The nature of assay [3]: inhibitors of E-selectin induction by TNFa, primary screen, imaging, HUVEC, immunofluorescence, MLSMR starter and 10KST1 sets (AID 487;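 active = visually confirmed hit in the image check and inhibition above 20%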;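 for inhibition: signal is fraction of cell area covered by stained E-selectin grains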;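 for nuclei count: 100% = median nuclei count of all wells on the same plate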). The note with it: HUVEC TNFalpha-induced E-selectin immunofluorescence imaging, at 2 µM; inhibition: stronger effect = higher value; nuclei count: measured here: cell number, toxicity.
Assay [4] concerns the target Voltage-gated potassium channel subunit beta-2 (Rattus norvegicus) (UniProt P62483). In words: KvBeta enzyme negative modulators, primary screen, biochemical, NADPH fluorescence (AID 622;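 active = fluorescence slope higher than the sample average by over 3 SD, cut at about -0.22 in these data, passing the limit was not always enough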;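 note: slope of raw intensity against log time taken from 70 to 1610 s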). To be noted: recombinant KvBeta, 4-cyanobenzaldehyde reduction, at 10 µM, stronger effect = higher value.
The target is the same in assay [5]. In words: KvBeta positive modulators, primary screen, biochemical, NADPH fluorescence (AID 623;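 active = NADPH fluorescence slope more negative than the mean of all samples by about 3 SD, 99.7% confidence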;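 note: fluorescence intensity change per second fitted from 20 to 320 s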). The note with it: Recombinant KvBeta, NADPH fluorescence decrease slope, 10 min; at 10 µM; stronger effect = lower value.
The target in assay [6] is Alpha-2C adrenergic receptor (Homo sapiens) (UniProt P18825). In words: modulators of alpha2C/GIRK thallium flux, primary screen, cell-based, HEK293 alpha2C/GIRK1/2 (AID 624;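 active = fluorescence slope after compound addition differing from the mean of all screened samples at 99.7% confidence, in either direction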;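 note: slope of fluorescence ratio to pre-addition baseline per second over 15 to 24 s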). The note with it: thallium flux BTC fluorescence, at 10 µM, actives lie on both sides.
A short description of assay [7]: inhibitors of Sendai virus-induced IRF3 signaling, primary screen, TLR/RLR signaling modifier project, cell-based, Sendai virus stimulus, luciferase, 10K MLSCN set (AID 602276).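 Note: firefly luciferase from ISG56 promoter only with Renilla not read in this screen; 0% = Sendai virus plus DMSO and 100% = medium plus DMSO without virus.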 The note with it: HEK293 RL24 IRF3 luciferase reporter, at 10 µM, stronger effect = higher value. A general note: Reporter assays use an easily measured gene product as a stand-in for the process of interest.

Assay [8] can be described thus: inhibitors of poly I:C-induced TLR3 signaling, primary screen, cell-based, poly I:C stimulus, luciferase, 10K MLSCN set (AID 602277;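 active = inhibition of the reporter signal at or above 50%; inactive = inhibition below 50%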). To be noted: HEK293-TLR3 RL24 IRF3 luciferase reporter, at 10 µM, stronger effect = higher value.

The source made the active and inactive calls.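 Rule for the calls, unless noted: active = inhibition at or above 50% at 10 µM; inactive = inhibition below 50%.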

Chain of Alpha-2C adrenergic receptor (Homo sapiens) (P18825 whole entry, looked up): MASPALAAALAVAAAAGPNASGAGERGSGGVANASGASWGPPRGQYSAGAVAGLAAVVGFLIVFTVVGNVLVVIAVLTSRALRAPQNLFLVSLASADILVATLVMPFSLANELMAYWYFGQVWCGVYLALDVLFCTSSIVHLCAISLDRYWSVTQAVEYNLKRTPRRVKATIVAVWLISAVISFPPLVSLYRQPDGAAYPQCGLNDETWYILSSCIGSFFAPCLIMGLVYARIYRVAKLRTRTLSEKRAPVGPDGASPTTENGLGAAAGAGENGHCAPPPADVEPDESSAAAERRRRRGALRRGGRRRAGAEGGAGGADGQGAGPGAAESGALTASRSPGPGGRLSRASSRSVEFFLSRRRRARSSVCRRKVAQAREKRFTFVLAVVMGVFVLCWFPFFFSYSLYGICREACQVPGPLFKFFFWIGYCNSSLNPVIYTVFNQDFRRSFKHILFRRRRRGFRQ
Chain of Voltage-gated potassium channel subunit beta-2 (Rattus norvegicus) (P62483 whole entry, looked up): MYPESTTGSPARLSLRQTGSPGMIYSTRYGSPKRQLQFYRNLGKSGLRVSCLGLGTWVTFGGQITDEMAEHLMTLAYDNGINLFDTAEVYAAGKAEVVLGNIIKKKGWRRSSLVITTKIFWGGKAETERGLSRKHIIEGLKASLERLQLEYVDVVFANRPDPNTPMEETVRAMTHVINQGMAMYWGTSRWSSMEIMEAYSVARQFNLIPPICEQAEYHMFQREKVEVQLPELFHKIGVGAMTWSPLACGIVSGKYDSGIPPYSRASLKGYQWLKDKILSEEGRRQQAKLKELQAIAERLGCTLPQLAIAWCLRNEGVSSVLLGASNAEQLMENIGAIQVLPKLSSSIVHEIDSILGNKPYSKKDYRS

The term inhibition denotes the drop in the measured response relative to a control, in per cent. Take `CCCNC(=O)CS(=O)(=O)Cc1nc(-c2cccc(OC)c2)oc1C`: the cell count in assay [1] was 781. For the same molecule, the inhibition in assay [1] was 3.5% (inactive); in assay [3], -52% (inactive); in assay [7] it was 9.03% (inactive); in assay [8], -7.6% (inactive). Also, the inhibition of aggregation in assay [2] was 12.5% (inactive). The nuclei count in assay [2] was found to be 99.7%; in assay [3], 127%. Also, the fluorescence slope in assay [4] is -0.543 (inactive). For the same molecule, the NADPH fluorescence slope in assay [5] is 4.4e-05 (inactive). Also, the slope in assay [6] is 0.007 (inactive).

For the molecule `CCOc1ccc2nc(NC(=O)CSc3nnnn3C3CCCCC3)sc2c1`, in assay [1], the cell count is 401. Besides, the inhibition in assay [1] was 1.7% (inactive); in assay [3], -74.4% (inactive); in assay [7], -4.95% (inactive); in assay [8], -46.7% (inactive). For the same molecule, the inhibition of aggregation in assay [2] is -8% (inactive). The nuclei count in assay [2] is 108%; in assay [3], 92.8%. Also, in assay [4], the fluorescence slope was -0.393 (inactive). Moreover, the NADPH fluorescence slope in assay [5] is -3.7e-05 (inactive). Moreover, the slope in assay [6] was 0.00315 (inactive).

Consider `COc1ccc(CN(CC(=O)NCC2CCCO2)C(=O)CNS(=O)(=O)c2ccc(C)cc2)cc1` (centres undefined), for which the cell count in assay [1] was 589. The inhibition in assay [1] is -20.2% (inactive); in assay [3], -52.4% (inactive); in assay [7], 9.43% (inactive); in assay [8] it was 3.49% (inactive). For the same molecule, in assay [2], the inhibition of aggregation is -5.2% (inactive). Moreover, the nuclei count in assay [2] amounted to 119%; in assay [3], 92.4%. Moreover, the fluorescence slope in assay [4] is 0.012 (inactive). Besides, the NADPH fluorescence slope in assay [5] was -3.8e-05 (inactive). For the same molecule, the slope in assay [6] was 0.00362 (inactive).

Consider `Cc1ccc(-c2cc(C(=O)Nc3cc(C)on3)c3ccccc3n2)c(C)c1`, for which the cell count in assay [1] stood at 688. Further, the inhibition was 1.1% (inactive) in assay [1], -17.5% (inactive) in assay [3], 10.5% (inactive) in assay [7] and 38.8% (inactive) in assay [8]. Besides, in assay [2], the inhibition of aggregation is 11.6% (inactive). The nuclei count in assay [2] was determined as 111%; in assay [3] it was 115%. In addition, the fluorescence slope in assay [4] is -0.543 (inactive). Moreover, in assay [5], the NADPH fluorescence slope was -4.3e-05 (inactive). The slope in assay [6] is 0.00596 (inactive).

With `Cc1cc(C)cc(NC(=O)CSc2nnc(Cc3cccn3C)n2-c2ccc(F)cc2)c1`, the cell count in assay [1] came out at 479. Also, the inhibition in assay [1] is 4% (inactive); in assay [3], 39.4% (inactive); in assay [7], 13.7% (inactive); in assay [8] it was 25.8% (inactive). For the same molecule, in assay [2], the inhibition of aggregation was 36.9% (inactive). In addition, the nuclei count in assay [2] turned out to be 12.9%; in assay [3], 96.5%. Also, the fluorescence slope in assay [4] was -0.519 (inactive). In assay [5], the NADPH fluorescence slope is -2e-05 (inactive). For the same molecule, the slope in assay [6] is 0.00611 (inactive).

For the molecule `FC(F)(F)c1cccc(N2CCN(c3nnnn3-c3ccccc3)CC2)c1`, the cell count in assay [1] came out at 394. For the same molecule, the inhibition in assay [1] is -3.8% (inactive); in assay [3], -98.2% (inactive); in assay [7], 10.2% (inactive); in assay [8] it was 2.35% (inactive). The inhibition of aggregation in assay [2] is -1.6% (inactive). In addition, the nuclei count in assay [2] was found to be 96.2%; in assay [3], 112%. The fluorescence slope in assay [4] was -0.647 (inactive). Besides, the NADPH fluorescence slope in assay [5] is 1.2e-05 (inactive). In assay [6], the slope was 0.00945 (inactive).

As for `COc1ccc(C2(C(=O)N3CCCC3)CCOCC2)cc1OC`, the cell count in assay [1] was 352. Besides, the inhibition is 5.5% (inactive) in assay [1], 30.4% (inactive) in assay [3], 2.28% (inactive) in assay [7] and 15.1% (inactive) in assay [8]. Also, the inhibition of aggregation in assay [2] is -9.9% (inactive). The nuclei count in assay [2] stood at 97.5%; in assay [3], 111%. In addition, the fluorescence slope in assay [4] was -0.341 (inactive). Also, the NADPH fluorescence slope in assay [5] is -1.4e-05 (inactive). Besides, the slope in assay [6] was 0.00553 (inactive).

On to `CCN(CC)S(=O)(=O)c1ccc(F)cc1`, for which, in assay [1], the cell count was 630. Further, the inhibition in assay [1] was 2.4% (inactive); in assay [3], -75.6% (inactive); in assay [7], 13.9% (inactive); in assay [8], 19.3% (inactive). For the same molecule, in assay [2], the inhibition of aggregation is -0.6% (inactive). The nuclei count came out at 100% in assay [2] and 114% in assay [3]. Besides, the fluorescence slope in assay [4] was -0.506 (inactive). Besides, the NADPH fluorescence slope in assay [5] was -0.000197 (inactive). Besides, the slope in assay [6] is 0.00613 (inactive).

Turning to `COc1ccc(NC(=O)CCc2ccccc2)cc1NC(=O)c1ccco1`, the cell count in assay [1] amounted to 526. In addition, the inhibition was 2.3% (inactive) in assay [1], -61.5% (inactive) in assay [3], 16.7% (inactive) in assay [7] and 37.2% (inactive) in assay [8]. Besides, the inhibition of aggregation in assay [2] was 8.7% (inactive). Besides, the nuclei count in assay [2] was 88.9%; in assay [3], 95.1%. Further, the fluorescence slope in assay [4] is -0.504 (inactive). Further, in assay [5], the NADPH fluorescence slope was -5e-05 (inactive). For the same molecule, the slope in assay [6] is 0.0047 (inactive).

In the case of `C=CCn1c(SCC(=O)Nc2cccc(OC)c2)nnc1-c1cccnc1`, the cell count in assay [1] is 619. In addition, the inhibition in assay [1] is -4.8% (inactive); in assay [3] it was -52.7% (inactive); in assay [7], 10.5% (inactive); in assay [8], 16.9% (inactive). Moreover, the inhibition of aggregation in assay [2] was 0.3% (inactive). The nuclei count in assay [2] turned out to be 118%; in assay [3], 104%. In addition, the fluorescence slope in assay [4] is -0.527 (inactive). In assay [5], the NADPH fluorescence slope is -9.5e-06 (inactive). Besides, the slope in assay [6] was 0.00671 (inactive).

Take `Cn1c(SCC(=O)Nc2ccc3c(c2)oc2ccccc23)nnc1-c1ccccc1`: the cell count in assay [1] was 403. In addition, the inhibition in assay [1] is -1.1% (inactive); in assay [3] it was -52.8% (inactive); in assay [7], -1.19% (inactive); in assay [8] it was -25.5% (inactive). The inhibition of aggregation in assay [2] was 4.5% (inactive). For the same molecule, the nuclei count was determined as 96.1% in assay [2] and 109% in assay [3]. Also, the fluorescence slope in assay [4] is -0.515 (inactive). Besides, the NADPH fluorescence slope in assay [5] was -0.000134 (active). The slope in assay [6] was 0.0032 (inactive).

As for `CCN(CCCNC(=O)CCNC(=O)Cn1ccc2ccccc2c1=O)c1ccccc1`, in assay [1], the cell count came to 393. The inhibition in assay [1] was 4.5% (inactive); in assay [3], -106% (inactive); in assay [7], -0.268% (inactive); in assay [8] it was -15.2% (inactive). Further, in assay [2], the inhibition of aggregation was -6.3% (inactive). Further, the nuclei count in assay [2] is 103%; in assay [3] it was 118%. For the same molecule, the fluorescence slope in assay [4] is -0.441 (inactive). The NADPH fluorescence slope in assay [5] is -8.2e-06 (inactive). The slope in assay [6] is 0.00588 (inactive).

In the case of `Cc1cccc(Cn2c(SCC(=O)Nc3ccccc3)nc3c2c(=O)[nH]c(=O)n3C)c1`, the cell count in assay [1] came to 467. Further, the inhibition is 5.4% (inactive) in assay [1], 4.7% (inactive) in assay [3], 14.6% (inactive) in assay [7] and 13.4% (inactive) in assay [8]. In addition, the inhibition of aggregation in assay [2] was 44.6% (inactive). Also, the nuclei count in assay [2] came to 83.4%; in assay [3], 89.8%. The fluorescence slope in assay [4] was -0.394 (inactive). For the same molecule, the NADPH fluorescence slope in assay [5] is 2.9e-05 (inactive). The slope in assay [6] is 0.0074 (inactive).

Take `CCn1c(=O)c(C(=O)NCc2ccc(OC)cc2)c(O)c2ccccc21`: the cell count in assay [1] worked out at 685. Further, the inhibition in assay [1] is 12.5% (inactive); in assay [3] it was 33.9% (inactive); in assay [7] it was 14.7% (inactive); in assay [8], 16.2% (inactive). The inhibition of aggregation in assay [2] is 0.6% (inactive). The nuclei count in assay [2] and in assay [3] was 101% throughout. The fluorescence slope in assay [4] is -0.353 (inactive). Besides, the NADPH fluorescence slope in assay [5] is -2.5e-05 (inactive). Besides, in assay [6], the slope was 0.00899 (inactive).
